PubChem BioAssay (NCATS)
Results filed as inconclusive are left out. Calls of active or inactive are those of the source. Calls come from the whole dose curve; as a rule, active = well fitted curve in the direction sought with a large enough effect; inconclusive = small, poorly fitted or top-dose-only effect, or another doubt; inactive = no such curve, though single readings can be large; an effect the other way counts as inactive or inconclusive.

Key:
CRL-7250 = normal cell line; assay: Cytotoxic Profiling of Annotated Libraries Using Quantitative High-Throughput Screening (AID 1296008); conditions: Five cell lines viability, CellTiter-Glo ATP luminescence, 48-72 h; max response: stronger effect = lower value; note: nearly all actives have a fitted effect of over 60% in size; for max response: % is set by controls: 0 for no effect and ±100 for the full control effect
Summary of the method: (§1)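 Cytotoxicity was measured as CellTiter-Glo ATP luminescence, read after 10 min at room temperature. Compound treatment of the cells lasted 48 or 72 hr at 37 degrees Celsius in a qHTS format.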

HaCat [1] = assay: as above; conditions: Five cell lines viability, CellTiter-Glo ATP luminescence, 48-72 h; max response: stronger effect = lower value
Summary of the method: as §1

KB-3-1 = assay: as above; conditions: Five cell lines viability, CellTiter-Glo ATP luminescence, 48-72 h; max response: stronger effect = lower value
Summary of the method: as §1

NIH3T3 = assay: as above; conditions: Five cell lines viability, CellTiter-Glo ATP luminescence, 48-72 h; max response: stronger effect = lower value
Summary of the method: as §1

HACAT [2] = assay: qHTS assay to identify novel small-molecules to repurpose for Merkel cell carcinoma treatment (AID 1296009); conditions: MCC and control cell lines, CellTiter-Glo viability, 72 h; at 44.8 µM (top of the series) unless noted; note: nearly all actives have a fitted effect of over 60% in size
Summary of the method: (§2)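 Cell viability measured by CellTiter-Glo following 72 hr compound treatment at 37 degree celsius, with NPC and MIPE libraries tested in 8- and 11-point concentration series.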

C33A = assay: Primary qHTS to identify gynecologic anti-cancer compounds using libraries of approved drugs and bioactive compounds (AID 1345084); conditions: Gynecologic cancer cell panel viability, ATPlite luminescence, 48 h; series mostly up to 57.5 µM; note: nearly all actives have a fitted effect of over 55% in size; for activity change, negative = cytotoxicity: % is set by controls: 0 for no effect and ±100 for the full control effect
Summary of the method: (§3)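 48 h compound exposure at 37 C, 5% CO2; five-point qHTS. ATPlite luminescence readout of cell ATP.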

CASKI = assay: as above; conditions: Gynecologic cancer cell panel viability, ATPlite luminescence, 48 h; series mostly up to 57.5 µM
Summary of the method: as §3

Es-2 = assay: as above; conditions: Gynecologic cancer cell panel viability, ATPlite luminescence, 48 h; series mostly up to 57.5 µM
Summary of the method: as §3

HeLa = assay: as above; conditions: Gynecologic cancer cell panel viability, ATPlite luminescence, 48 h; series mostly up to 57.5 µM
Summary of the method: as §3

Hek293T = assay: as above; conditions: Gynecologic cancer cell panel viability, ATPlite luminescence, 48 h, control line for the selectivity index; series mostly up to 57.5 µM
Summary of the method: as §3

JEG-3 = assay: as above; conditions: Gynecologic cancer cell panel viability, ATPlite luminescence, 48 h; series mostly up to 57.5 µM
Summary of the method: as §3

PA-1 = assay: as above; conditions: Gynecologic cancer cell panel viability, ATPlite luminescence, 48 h; series mostly up to 57.5 µM
Summary of the method: as §3

SKOV3 = assay: as above; conditions: Gynecologic cancer cell panel viability, ATPlite luminescence, 48 h; series mostly up to 57.5 µM
Summary of the method: as §3

CAOV3 = assay: as above; conditions: Gynecologic cancer cell panel viability, ATPlite luminescence, 48 h; series mostly up to 57.5 µM
Summary of the method: as §3

OV90 = assay: as above; conditions: Gynecologic cancer cell panel viability, ATPlite luminescence, 48 h; series mostly up to 57.5 µM
Summary of the method: as §3

MCC-26 = assay: qHTS assay to identify novel small-molecules to repurpose for Merkel cell carcinoma treatment (AID 1296009); conditions: MCC and control cell lines, CellTiter-Glo viability, 72 h; note: nearly all actives have a fitted effect of over 60% in size
Summary of the method: as §2

MKL-2 = assay: as above; conditions: MCC and control cell lines, CellTiter-Glo viability, 72 h
Summary of the method: as §2
Potency is the fitted concentration of half-maximal effect.

CCNC1(C(N)=O)CN(c2nc(C)nc3c(-c4ccc(Cl)cc4)c(-c4ccccc4Cl)nn23)C1
inactive: max response (CRL-7250) -17.8% | outcome (HaCat [1]) | max response (KB-3-1) -14.3% | max response (NIH3T3) -3.55% | outcome (HACAT [2]) | Potency (C33A) | Potency (CASKI) | Potency (Es-2) | Potency (HeLa) | Potency (Hek293T) | Potency (JEG-3) | Potency (PA-1) | Potency (SKOV3)

O=C(NCCCNc1nc(Nc2cccc(CN3CCOCC3)c2)ncc1C1CC1)C1CCC1
active: Potency (CRL-7250) 5.8 µM | Potency (KB-3-1) 20.6 µM | Potency (NIH3T3) 4.61 µM | Potency (CAOV3) 11.2 µM
inactive: outcome (HaCat [1]) | outcome (HACAT [2]) | Potency (C33A) | Potency (CASKI) | Potency (Es-2) | Potency (Hek293T) | Potency (JEG-3) | Potency (OV90)

Cc1cc(C)c(-n2cc(C)c3c(Cl)nc(C)nc32)c(C)c1
inactive: max response (CRL-7250) -11.1% | outcome (HaCat [1]) | max response (KB-3-1) -3.82% | max response (NIH3T3) -6% | outcome (HACAT [2]) | Potency (C33A) | Potency (CASKI) | Potency (Es-2) | Potency (HeLa) | Potency (Hek293T) | Potency (JEG-3) | Potency (OV90) | Potency (PA-1) | Potency (SKOV3)

O=C1COC2(CCN(S(=O)(=O)c3ccc(-c4ccc5cccnc5c4)cc3)CC2)CN1C1CC1
inactive: max response (CRL-7250) -2.24% | outcome (HaCat [1]) | max response (KB-3-1) 7.72% | max response (NIH3T3) -10.8% | outcome (HACAT [2]) | Potency (C33A) | Potency (CAOV3) | Potency (CASKI) | Potency (Es-2) | Potency (HeLa) | Potency (Hek293T) | Potency (JEG-3) | Potency (PA-1) | Potency (SKOV3)

Cc1ccc(OC[C@H](O)[C@H](C)NC(C)C)c2c1CCC2
inactive: max response (CRL-7250) -3.77% | outcome (HaCat [1]) | max response (KB-3-1) 5.3% | max response (NIH3T3) 0.0465% | outcome (HACAT [2]) | Potency (CAOV3) | Potency (CASKI) | Potency (Es-2) | Potency (HeLa) | Potency (Hek293T) | Potency (JEG-3) | Potency (OV90) | Potency (PA-1) | Potency (SKOV3)

O=C(NCCCn1ccnc1)c1cc(-c2ccco2)on1
inactive: max response (CRL-7250) -18.4% | outcome (HaCat [1]) | max response (KB-3-1) -0.296% | max response (NIH3T3) 2.29% | outcome (HACAT [2]) | Potency (C33A) | Potency (CASKI) | Potency (HeLa) | Potency (Hek293T) | Potency (JEG-3) | Potency (OV90) | Potency (SKOV3)

CN[C@H]1CC[C@@H](c2ccc(Cl)c(Cl)c2)c2ccccc21
active: Potency (CRL-7250) 3.76 µM | Potency (HaCat [1]) 15 µM | Potency (NIH3T3) 11.9 µM | Potency (MCC-26) 26.6 µM | Potency (MKL-2) 8.41 µM | Potency (CASKI) 28.2 µM | Potency (SKOV3) 28.2 µM
inactive: max response (KB-3-1) -11.2%

COC1=CC(=O)O/C1=C(/OC)[C@@H]1O[C@H]1c1ccccc1
inactive: max response (CRL-7250) -14.3% | outcome (HaCat [1]) | max response (KB-3-1) -13.4% | max response (NIH3T3) -27.3% | outcome (HACAT [2]) | Potency (C33A) | Potency (CAOV3) | Potency (CASKI) | Potency (Es-2) | Potency (HeLa) | Potency (Hek293T) | Potency (JEG-3) | Potency (OV90) | Potency (SKOV3)

Cc1cc(OCCCS(C)(=O)=O)cc(C)c1-c1cccc(COc2ccc(C3=CC(=O)NS3=O)cc2)c1 (configuration not stated)
inactive: max response (CRL-7250) 3.79% | outcome (HaCat [1]) | max response (KB-3-1) 3.57% | max response (NIH3T3) -0.311% | outcome (HACAT [2]) | Potency (C33A) | Potency (CAOV3) | Potency (Es-2) | Potency (Hek293T) | Potency (JEG-3) | Potency (SKOV3)

CCNC1(C(N)=O)CCN(c2ncnc3c2nc(-c2ccccc2Cl)n3-c2ccc(Cl)cc2)CC1
inactive: outcome (CRL-7250) | outcome (HaCat [1]) | max response (KB-3-1) 6.15% | max response (NIH3T3) -1.7% | outcome (HACAT [2]) | Potency (C33A) | Potency (CAOV3) | Potency (CASKI) | Potency (Es-2) | Potency (HeLa) | Potency (Hek293T) | Potency (OV90) | Potency (PA-1) | Potency (SKOV3)

CC(=O)O[C@H]1[C@@]2(O)C[C@H](C)[C@H](OC(=O)c3ccccc3)[C@@H]2[C@@H](OC(=O)CO)[C@]2(OC(C)=O)C[C@H]3C(=O)C(C)(C)C[C@@H]3[C@@]1(C)[C@H]2OC(C)=O
inactive: max response (CRL-7250) -5.8% | outcome (HaCat [1]) | max response (KB-3-1) -0.153% | max response (NIH3T3) 1.84% | outcome (HACAT [2]) inactive [at 17.4 µM] | Potency (C33A) | Potency (CAOV3) | Potency (CASKI) | Potency (HeLa) | Potency (Hek293T) | Potency (JEG-3) | Potency (OV90) | Potency (PA-1) | Potency (SKOV3)

Fc1ccc(CN2CCC(Nc3ccc(C(F)(F)F)nn3)CC2)cc1F
inactive: max response (CRL-7250) -3.28% | outcome (HaCat [1]) | max response (KB-3-1) -12.1% | max response (NIH3T3) -5.8% | outcome (HACAT [2]) | Potency (C33A) | Potency (CAOV3) | Potency (Es-2) | Potency (HeLa) | Potency (Hek293T) | Potency (JEG-3) | Potency (OV90) | Potency (PA-1) | Potency (SKOV3)

O=C(c1ccc(OC(F)F)c(C#Cc2ccccn2)c1)N1Cc2cccnc2C1
inactive: max response (CRL-7250) 4.31% | outcome (HaCat [1]) | max response (KB-3-1) -1.9% | max response (NIH3T3) 3.1% | outcome (HACAT [2]) | Potency (C33A) | Potency (CAOV3) | Potency (CASKI) | Potency (Hek293T) | Potency (JEG-3) | Potency (OV90)

CC(=O)OC1CC(C)(C(=O)O)CC2C3=CC(=O)C4C5(C)CCC(OC6OC(C(=O)O)C(O)C(O)C6OC6OC(C(=O)O)C(O)C(O)C6O)C(C)(C)C5CCC4(C)C3(C)CCC12C (configuration not stated)
inactive: max response (CRL-7250) -2.54% | outcome (HaCat [1]) | max response (KB-3-1) 3.1% | max response (NIH3T3) 1.8% | outcome (HACAT [2]) inactive [at 9.27 µM] | activity change, negative = cytotoxicity (C33A) 10.4% [at 11.6 µM] | activity change, negative = cytotoxicity (CASKI) 12.9% [at 11.6 µM] | activity change, negative = cytotoxicity (Es-2) 12.5% [at 11.6 µM] | activity change, negative = cytotoxicity (HeLa) 14.8% [at 11.6 µM] | activity change, negative = cytotoxicity (Hek293T) 7.86% [at 11.6 µM] | activity change, negative = cytotoxicity (JEG-3) 5.64% [at 11.6 µM] | activity change, negative = cytotoxicity (OV90) 2.42% [at 11.6 µM] | activity change, negative = cytotoxicity (PA-1) 22.8% [at 11.6 µM] | activity change, negative = cytotoxicity (SKOV3) 0% [at 11.6 µM]

COc1cc(O)cc(/C=C/c2cccc(O)c2)c1
inactive: max response (CRL-7250) 0.366% | outcome (HaCat [1]) | outcome (KB-3-1) | max response (NIH3T3) -7.28% | outcome (HACAT [2]) | Potency (C33A) | Potency (CASKI) | Potency (Es-2) | Potency (HeLa) | Potency (Hek293T) | Potency (JEG-3) | Potency (OV90) | Potency (PA-1)
